{"source": "PubChem BioAssay AID2177", "about": "(The Scripps Research Institute Molecular Screening Center, 2009)", "note": "The campaign covered roughly 320,000 compounds. About 1,200 (0.38%) were called active. This excerpt belongs to a sample that is enriched for actives. Values without a mark were called inactive.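 How the source made its calls: active means inhibition above the screen-wide mean plus 3 SD, limit set per campaign (cut at about 26% in these data); inactive means the rest.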"}
{"molecular_target": "Acyl-protein thioesterase 2 (Homo sapiens) (UniProt O95372)", "sequence (O95372 whole entry, looked up)": "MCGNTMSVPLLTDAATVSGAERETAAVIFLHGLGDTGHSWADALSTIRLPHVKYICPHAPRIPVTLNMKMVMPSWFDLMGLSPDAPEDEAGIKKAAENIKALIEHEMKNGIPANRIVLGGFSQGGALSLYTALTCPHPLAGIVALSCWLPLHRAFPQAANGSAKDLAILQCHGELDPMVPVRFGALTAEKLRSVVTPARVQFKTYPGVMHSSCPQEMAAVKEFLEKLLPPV", "assay": "LYPLA2 inhibitors, primary screen, counter-screen for PME1 inhibitor project, biochemical, fluorescence polarization, FP-Rh probe ABPP (AID 2177);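 further: 0% = LYPLA2 with DMSO and 100% = wells lacking LYPLA2 enzyme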", "conditions": "recombinant LYPLA2, FP-Rh probe fluorescence polarization; at 5.9 µM; hits give high values"}
{"smiles": "O=C(Cc1ccc(Br)cc1)NCCN1CCOCC1", "inhibition": "4.15%"}
{"smiles": "O=[N+]([O-])c1ccc(Oc2ccc(F)cc2Br)c2ccncc12", "inhibition": "41.4% (active)"}
{"smiles": "COc1ccccc1C(=O)NC(CCSC)C(=O)N1CCN(C/C=C/c2ccccc2)CC1", "note": "(stereo not given)", "inhibition": "37.6% (active)"}
{"smiles": "O=C(Nc1ccccc1F)c1ccc(Cn2cc(Br)cn2)cc1", "inhibition": "-5.94%"}
{"smiles": "CCN(CC)c1ccc(C(=O)Nn2c(C)nc3ccccc3c2=O)cc1", "inhibition": "4.7%"}
{"smiles": "O=C(COC(=O)c1cc([N+](=O)[O-])ccc1NCc1ccccc1)NC1CCCCC1", "inhibition": "12%"}
{"smiles": "Cc1cc(C)c(C#N)c(SCc2ccccc2C(=O)O)n1", "inhibition": "1.89%"}
{"smiles": "Oc1ccc(N=Cc2sc3ccccc3c2Cl)cc1", "inhibition": "7.6%"}
{"smiles": "O=C(Nc1ccccc1Cl)/C(Cl)=C(\\Cl)S(=O)c1ccccc1", "note": "(stereo not given)", "inhibition": "-37.3%"}
{"smiles": "C[C@@H](NC(=O)OC(C)(C)C)c1nnc(S(=O)(=O)Cc2ccccc2)o1", "inhibition": "-2.33%"}
{"smiles": "CCN(CC)CCNC(=O)c1sc2ncn(CC(=O)Nc3ccc(C)c(Cl)c3)c(=O)c2c1C", "inhibition": "32.4% (active)"}
{"smiles": "COc1ccccc1OCC(=O)O/N=C(\\N)c1ccccn1", "inhibition": "-1.78%"}
{"smiles": "Cc1c(CC(=O)NCC(=O)NCC(=O)O)c(=O)oc2cc3oc4c(c3cc12)CCCC4", "inhibition": "4.77%"}
{"smiles": "CCOC(=O)CSc1nc2ccc(C)cc2n2cnnc12", "inhibition": "-0.15%"}
{"smiles": "CCOc1ccccc1N1CCN(C(=O)COc2ccc3c(C)cc(=O)oc3c2)CC1", "inhibition": "-4.36%"}
{"smiles": "O=C(CSCc1ccc([N+](=O)[O-])cc1)Nc1cccc(C(=O)Nc2ccccc2C(=O)O)c1", "inhibition": "-6.72%"}
{"smiles": "O=C(COc1ccc(S(=O)(=O)Nc2cccc(C(F)(F)F)c2)cc1)N1CCOCC1", "inhibition": "2.78%"}
{"smiles": "Cc1cccc(C(=O)NC(=S)N2CCN(c3ccc([N+](=O)[O-])cc3)CC2)c1", "inhibition": "0.8%"}
{"smiles": "COc1cccc(OC)c1C(=O)NC(=S)Nc1ccc(N2CCOCC2)c(Cl)c1", "inhibition": "-0.51%"}
{"smiles": "COc1ccc(C(=O)OCC(=O)NC(=O)CCSc2ccccc2)cc1", "inhibition": "28.6% (active)"}
{"smiles": "CCOc1cc(S(=O)(=O)NCc2ccc3c(c2)OCO3)ccc1F", "inhibition": "7.67%"}
{"smiles": "COC(=O)c1c(NC(=O)COc2ccc(Cl)cc2Cl)sc2c1CC(C)(C)NC2(C)C", "inhibition": "1.16%"}
{"smiles": "CC(=O)c1ccc(N2CCN(C(=O)C3CCN(S(=O)(=O)c4ccc5c(c4)CC(C)N5C(=O)C4CC4)CC3)CC2)cc1", "note": "(stereo not given)", "inhibition": "75% (active)"}
{"smiles": "CCOC(=O)c1cc(=O)c2ccc(OCc3ccccc3)cc2o1", "inhibition": "-1.62%"}
{"smiles": "NS(=O)(=O)c1ccc(N=Nc2c(O)[nH]c3ccc(Br)cc23)cc1", "inhibition": "1.06%"}
{"smiles": "CCN1C(=O)[C@H]2[C@@H](c3ccc(-c4ccc(OC)cc4)cc3)N[C@@](Cc3ccccc3)(C(=O)OC)[C@H]2C1=O", "inhibition": "6.99%"}
{"smiles": "CCOc1[nH]n(-c2ccc(Cl)cc2)c(=O)c1C=Nc1ccc(O)cc1", "inhibition": "3.53%"}
{"smiles": "Cc1sc2ncnc(N3CCC(C(=O)Nc4ccc(F)cc4Cl)CC3)c2c1C", "inhibition": "-1.19%"}
{"smiles": "O=[N+]([O-])c1ccc(F)cc1Oc1nc(-c2cccnc2)nc2ccccc12", "inhibition": "-3.66%"}
{"smiles": "COc1ccc(C(C#N)Nc2ccc(C)cc2)cc1", "note": "(stereo not given)", "inhibition": "29.2% (active)"}
{"smiles": "CSc1cccc(NC(=O)CN2C(=O)COc3ccc(S(=O)(=O)N4CCOCC4)cc32)c1", "inhibition": "35.7% (active)"}
{"smiles": "O=C(NC(Cc1ccccc1)C(=O)O)/C(=C\\c1ccccc1)NC(=O)c1ccco1", "note": "(stereo not given)", "inhibition": "1.3%"}
{"smiles": "Nc1nc(SCC(=O)Nc2ccc(Cl)cc2C(F)(F)F)n[nH]1", "inhibition": "9.87%"}
{"smiles": "CC(C)N(Cc1ccccc1)C(=O)COC(=O)c1ccccc1SCC(=O)N1CCCC1", "inhibition": "1.65%"}
{"smiles": "COc1ccc(C(C#N)Nc2ccccc2C)cc1", "note": "(stereo not given)", "inhibition": "2.16%"}
{"smiles": "COc1cc(C(=O)NCc2ccc3c(c2)cc(C)n3C)cc(OC)c1OC", "inhibition": "6.1%"}
{"smiles": "CC[N+](C)(CC)CCC[n+]1c(-c2ccccc2)c2cc(N)ccc2c2ccc(N)cc21", "inhibition": "72.4% (active)"}
{"smiles": "CC(OC(=O)CCC(=O)c1ccccc1)C(=O)Nc1ccc(F)cc1", "note": "(stereo not given)", "inhibition": "-5.12%"}
{"smiles": "O=C(COC(=O)c1ccccc1)Nc1ccccc1Sc1ccccc1", "inhibition": "-10.2%"}
{"smiles": "O=C(O)CC(Cc1ccccc1)C(=O)Nc1ccc([N+](=O)[O-])cc1", "note": "(stereo not given)", "inhibition": "-0.26%"}
{"smiles": "CN=C1S/C(=C\\c2c(OC)cc(OC)cc2OC)C(=O)N1C", "inhibition": "-0.06%"}
{"smiles": "Cc1nn(CC(=O)Nc2ccc3c(c2)OCO3)c(C)c1[N+](=O)[O-]", "inhibition": "3.02%"}
{"smiles": "O=C(C(c1ccccc1)c1ccccc1)N1CCN(CC(O)COc2ccccc2)CC1", "note": "(stereo not given)", "inhibition": "1.24%"}
{"smiles": "Cc1ccc(NC(=O)C(c2ccccc2)N2CCN(C(=O)c3ccco3)CC2)cc1", "note": "(stereo not given)", "inhibition": "0.07%"}
{"smiles": "O=[N+]([O-])c1ccc(N2CCN(CC(O)COc3ccccc3)CC2)cc1", "note": "(stereo not given)", "inhibition": "29.5% (active)"}
{"smiles": "O=C1OCC2=C1C(c1ccccc1)CC(=O)N2c1cccc(F)c1", "note": "(stereo not given)", "inhibition": "0.97%"}
{"smiles": "CCN(CC)c1ccc(C(=O)NNC(=O)CCc2nc3ccccc3c(=O)[nH]2)cc1", "inhibition": "26.9% (active)"}
{"smiles": "O=C(N/N=C/c1cccc(OC(=O)c2ccc([N+](=O)[O-])cc2)c1)c1cccnc1", "inhibition": "-5.79%"}
{"smiles": "Cc1nn(-c2ccccc2)c2c1c(C)c(CCC(=O)NCC1CCCO1)c(=O)n2C", "note": "(stereo not given)", "inhibition": "0.8%"}
{"smiles": "Cc1cc(C)n(CC(=O)Nc2ccc([N+](=O)[O-])cc2)n1", "inhibition": "-3.9%"}
{"smiles": "CCOC(=O)c1cc2cc(-c3c(C(=O)OCC)oc4cc(O)cc(O)c4c3=O)ccc2o1", "inhibition": "33.9% (active)"}
{"smiles": "O=C(Nc1ccc(N2CCN(C(=O)c3ccccc3)CC2)c(Cl)c1)c1ncn[nH]1", "inhibition": "14.6%"}
{"smiles": "O=C(NCCSCc1ccccc1)c1ccc(Cl)c(S(=O)(=O)N2CCOCC2)c1", "inhibition": "1.96%"}
{"smiles": "Cc1ccccc1NC(=O)CSC1=NCCN1", "inhibition": "0.07%"}
{"smiles": "O=C1/C(=C\\c2ccccc2Cl)SC(=S)N1CCC(=O)N1CCCc2ccccc21", "inhibition": "-1.32%"}
{"smiles": "CCN(CC)CCNC(=O)Cn1cnc2sc(C)c(S(=O)(=O)N3CCOCC3)c2c1=O", "inhibition": "-2.7%"}
{"smiles": "Cc1ccsc1/C=C1\\SC(N2CCOCC2)=NC1=O", "inhibition": "1.19%"}
{"smiles": "O=C(COc1ccccc1)Nc1ccc(N2CCN(C(=O)c3cccs3)CC2)cc1", "inhibition": "7.89%"}
{"smiles": "Cc1ccccc1NC(=O)Cc1nc(COC(=O)c2cccnc2Cl)cs1", "inhibition": "2.11%"}
{"smiles": "O=C(Cc1ccc(-n2c(=O)[nH]c3ccccc3c2=O)cc1)N1CCN(c2cccc(Cl)c2)CC1", "inhibition": "50.8% (active)"}
